Many of the other results were omitted from the sample, so hits are more common in it than they were.
EZH2 inh: EZH2 (human) methyltransferase inhibition | AID 651548 | PRC2 H3K27 methylation, DELFIA TRF, 1 h | inhibition, % at 12.5 µM | 57,000 tested, 0.35% active | Q15910;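 active means mean inhibition of replicates at least 50% and every single replicate also reaching 50%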;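 further: dimethyl H3K27 on biotinylated H3 21-44 peptide detected by antibody; plate controls were median neutral control wells for no effect and median positive control wells for full effect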
Starred values were filed as active, the others as inactive.

SMILES | EZH2 inh
COC(=O)c1ccc(NC(=O)CCC(=O)c2ccc(C)cc2C)cc1 | 10
C=CCOc1ccccc1/C=N/NC(=O)c1ccccn1 | 14
O=C(COc1ccccc1)Nc1ccc2oc(-c3cccc(Cl)c3)nc2c1 | 1
Cc1ccccc1-c1nc(SCC(=O)Nc2sc3c(c2C#N)CCCC3)n[nH]1 | 55*
COc1ccc(C#Cc2ccc3c(c2)[C@]2(C(=O)N3)[C@H](C(=O)O)[C@H]3C(=O)O[C@H](c4ccccc4)[C@H](c4ccccc4)N3[C@@H]2c2ccccc2OCCO)cc1 | 75*
C[C@@H]1CN([C@@H](C)CO)C(=O)c2cc(NS(=O)(=O)c3cccs3)ccc2O[C@@H]1CN(C)Cc1ccc(C(=O)Nc2ccccc2N)cc1 | -9
COc1cccc2cc(C(=O)C3C(=O)C(=O)N(CCCN(C)C)C3c3ccccc3F)oc12 (centres undefined) | -2
C[C@H](CO)N1C[C@H](C)[C@@H](CN(C)Cc2ccc(F)cc2)Oc2cc(Br)ccc2S1(=O)=O | 58*
COC(=O)[C@H](Cc1ccccc1)N1C(=O)O[C@H](Cc2ccccc2)[C@@H]1/C=C/C1CC1 | 56*
CN(C(=S)SCc1ccccc1)c1ccccc1 | 66*
COc1ccc(OC)c(NC(=O)CSc2nnc(-c3ccc(Cl)cc3Cl)n2C)c1 | -5
COc1ccc(NC(=O)Nc2nn(Cc3c(F)cccc3Cl)cc2Br)c(OC)c1 | 17
O=C(c1ccc(Cl)cc1)c1ccc(CSc2nnc(-c3ccccc3)o2)o1 | 41
O=C(NO)c1cccc(C(=O)N/N=C/c2ccc(O)c(O)c2)c1 | 94*
COc1ccc(/C=N/NC(=O)c2cccc(C(=O)NO)c2)cc1OC | -5
COc1ccc(OC)c(NC(=O)COc2ccc(C(C)(C)C)cc2)c1 | 35
C/C=C1\[C@H](O[C@@H]2O[C@H](CO)[C@@H](O)[C@H](O)[C@H]2O)OC=C(C(=O)OC)[C@H]1CC(=O)OC | -6
OCCCc1nc2ccccc2n1Cc1c(F)cccc1Cl | -9
Cc1sc2ncn(CC(=O)Nc3cccc(C(F)(F)F)c3)c(=O)c2c1-c1ccc(Cl)cc1 | -1
COC(=O)CCCCCCC(=O)N/N=C/c1ccc(OCCO)cc1 | 18
O=C(CCc1ccc(O)cc1)c1c(O)cc(O)cc1O[C@@H]1O[C@H](CO)[C@@H](O)[C@H](O)[C@H]1O | -4
C[C@H]1CN([C@@H](C)CO)C(=O)c2cc(NS(=O)(=O)c3cccs3)ccc2O[C@@H]1CN(C)Cc1ccc(-c2ccccc2)cc1 | 72*
COc1cc(Br)c(/C=N/NC(=O)c2ccccc2O)cc1OC | 67*
CC(C)CC#Cc1ccc2c(c1)O[C@@H](CN(C)Cc1ccc(F)cc1)[C@H](C)CN([C@H](C)CO)S2(=O)=O | 6
COC(=O)c1ccccc1NC(=O)Cn1c(C)ccc1C | -8
SMILES | EZH2 inh
COc1ccc(-n2c(C)c(C(C)=O)c3cc(OCC(N)=O)ccc32)cc1 | 24
CC(=O)N(Cc1ccc(C(C)C)cc1)c1ccc2oc(-c3ccccc3)nc2c1 | 58*
COC(=O)C1=CO[C@@H](O[C@@H]2O[C@H](CO)[C@@H](O)[C@H](O)[C@H]2O)[C@@H]2[C@@H](C)[C@@H](O)[C@@H](OC(=O)/C=C/c3ccc(O)c(O)c3)[C@H]12 | 11
O=C(O)c1cccc(NC(=O)c2cc(S(=O)(=O)N3CCOCC3)c(Cl)cc2Cl)c1 | 10
O=C(CCCCCCC(=O)N/N=C/c1cc(O)ccc1[N+](=O)[O-])NO | 15
COc1cc(O)c2c(c1)OC(c1ccc(O)cc1)CC2=O (centres undefined) | -4
O=C(CSc1nc2ccccc2[nH]1)Nc1ccc(I)cc1 | 18
CC(NS(=O)(=O)c1ccc(Cl)cc1)C(=O)Nc1c(F)cccc1F (centres undefined) | 2
O=c1cc(O)cc(/C=C/c2ccc(O)c(O)c2)o1 | 87*
CC(=O)Nc1ccc(NC(=O)Cn2cc([N+](=O)[O-])cn2)cc1 | 21
CCOc1ccccc1-c1nc(SCC(=O)Nc2sc3c(c2C#N)CCCC3)n[nH]1 | -27
Fc1ccccc1-c1nnc(SCc2ccc(Br)cc2)n1Cc1ccco1 | 79*
COC(=O)C(CC#Cc1ccc2c(c1)[C@]1(C(=O)N2)[C@H](C(=O)N2CCCCCCC2)[C@H]2C(=O)O[C@H](c3ccccc3)[C@H](c3ccccc3)N2[C@@H]1c1ccccc1OCCO)C(=O)OC | -10
COc1ccc(OCc2nc3ccccc3n2Cc2ccccc2F)cc1 | 58*
O=C(CCc1ccc(O)cc1)c1c(O)c([C@@H]2O[C@H](CO)[C@@H](O)[C@H](O)[C@H]2O)c(O)c([C@@H]2O[C@H](CO)[C@@H](O)[C@H](O)[C@H]2O)c1O | 11
O=C(CCCCCCC(=O)Nc1ccccc1O)N/N=C/c1ccc(O)cc1O | -34
Cc1cc(C)c(S(=O)(=O)N(C)CC(=O)Nc2cccc([N+](=O)[O-])c2)c(C)c1 | -6
COC(=O)c1c(NC(=S)NCCn2cc(Br)cn2)sc2c1CCC2 | 14
COc1ccc(CCNC(=O)C(=O)c2c(-c3ccccc3)[nH]c3ccccc23)cc1OC | 1
COc1ccc(NC(=O)COc2ccc(C(C)C)cc2Br)c([N+](=O)[O-])c1 | 5
Cc1ccc(=O)n(-c2ccccc2)c1 | -6
COc1cc2c(c(O)c1OC)C(=O)CC(c1ccc(O)cc1)O2 (centres undefined) | 11
CC(C)(Oc1ccc(Cl)cc1)C(=O)Nc1cccc(-c2nc3ncccc3o2)c1 | 11
CC(C(=O)Nc1cccc(C(F)(F)F)c1)N(c1ccc(Cl)cc1)S(C)(=O)=O (centres undefined) | -5
Cc1ccc(NC(=O)CSc2n[nH]c(-c3ccccc3Cl)n2)cc1C | -4
